These results are taken from publication PMC4552634, “A New Set of Chemical Starting Points with Plasmodium falciparum Transmission-Blocking Potential for Antimalarial Drug Discovery” (PLoS ONE, 2015).

Out of some 13,000 compounds screened, about 3,200 (25%) showed an effect of 50% or more. The list shows a part of the results.

This assay deals with P. falciparum stage V gametocytes. Set-up: BacTiter-Glo ATP luminescence viability of purified stage V gametocytes in 384-well plates, per cent inhibition versus DMSO. The note with it: 48 h, 5 µM; inhibitor.
Turning to `CSc1ccc(NC(=O)Nc2cc(C)nc3ccccc23)cc1` [TCMDC-139394], the % Inhibition (in general, the relative decrease from the control value, in per cent) stood at 23.44%. The result for `COc1cc(C(=O)NC2CCN(Cc3ccccc3)CC2)ccc1-c1nc2c(Cl)cc(C(F)(F)F)cc2[nH]1` [TCMDC-140085] reads -15.98%; that for `Cc1[nH]c2cc(Cl)ccc2c1C1=CCN(CCCCC2(C)C(=O)Nc3c(F)cccc32)CC1` (stereo not drawn) [TCMDC-140946], -93.15%. Then `CCCC(=O)NC(NC(=S)Nc1ccc([N+](=O)[O-])cc1)C(Cl)(Cl)Cl` (stereo not drawn) [TCMDC-125817], with 27.07%; and `CC(=O)c1ccc(NC(=O)CSc2nc(-c3ccccc3Cl)ns2)cc1` [TCMDC-124545], with -8.871%; and `O=C(c1cccc(-c2noc(C(F)(F)F)n2)c1)N1CCN(C(=O)c2ccc3cc[nH]c3c2)CC1` [TCMDC-132422], with 0.1652%. The result for `NCCCNc1nc(Nc2cccc(C(N)=O)c2)c2c(=O)[nH]ccc2n1` [TCMDC-135053] reads 0.6256%; that for `O=C(NC(=S)NCc1ccncc1)c1ccccc1` [TCMDC-123842], -6.445%.

For the compound `COc1ccc(C2CC(=O)C3=C(C2)NC(C)=C(C(=O)OC(C)C)C3c2c(F)cccc2Cl)cc1OC` (stereo not drawn) [TCMDC-124040], the “% Inhibition” value is given as 34.34%. Turning to `COc1ccc(-n2ccnc2SCC(=O)Nc2cc(C)ccc2C)c(OC)c1` [TCMDC-123824], the “% Inhibition” value was -3.768%.

As to `CCN(CC)CCNC(=O)c1ccc(NC(=O)c2ccc(-c3cc(NC(=O)CC4CCCC4)ccc3C)cc2)cc1` [TCMDC-133707], the “% Inhibition” value stood at 110.3%.

`Cc1[nH]c(C)c(-c2ccc(Oc3ccc(Cl)cc3)cc2)c(=O)c1I` [TCMDC-137393]: the “% Inhibition” value is listed as 12.14%. The result for `CC(C)Sc1nc2c(c(=O)n1Cc1ccco1)C1(CCCCC1)Cc1ccccc1-2` [TCMDC-125100] reads 0.5988%; that for `O=C(NCc1ccc(F)cc1)Nc1ccc(-c2cccc(-c3nc4ccc(F)cc4[nH]3)c2)cc1` [TCMDC-133304], -35.38%. The result for `CN(C)C(=S)N=Nc1c(O)[nH]c2ccccc12` [TCMDC-124262] reads -39.06%; that for `Cc1cccc(C(=O)NCCCN2CCC(NC(=O)/C=C/c3ccc(Cl)c(Cl)c3)CC2)c1` [TCMDC-133355], -67.88%. For the compound `c1ccc(CCNCc2ccc(-c3ccc(CNC4CCN(Cc5ccccc5)CC4)cc3)nc2)cc1` [TCMDC-141649], the “% Inhibition” value is 82.96%.

On to `CN(C)c1ccc(-c2ccc(C(=O)NC3CCN(Cc4ccc(C(C)(C)C)cc4)CC3)s2)cc1` [TCMDC-134354], for which the “% Inhibition” value is recorded as -40.81%. Then `O=C(Nc1ccc(CN2CCOCC2)cc1)c1ccc(-c2cc(Cl)ccc2Cl)o1` [TCMDC-125390], with -41.52%. Then `CC(=O)N(Cc1ccc(CC(C)NCCc2cccc(Cl)c2)cc1)Cc1ccc(CC(C)NCCc2cccc(Cl)c2)cc1` (stereo not drawn) [TCMDC-139678], with 112.1%; and `CC(C)NCc1cccc(-c2cccc(NC(=O)c3ccc(C#N)cc3)c2)c1` [TCMDC-132656], with 89.01%; and `Cn1cncc1-c1ccc2c(-c3ccsc3)cnc(N)c2c1` [TCMDC-135368], with 3.201%. The result for `CCN(CC)CCCC(C)Nc1ccnc2[nH]c3ccccc3c12` (stereo not drawn) [TCMDC-131826] reads 12.54%; that for `O=C(Nc1cccc(-c2cccc(-c3nc4ccc(F)cc4[nH]3)c2)c1)c1ccncc1` [TCMDC-136959], 85.81%.

As to `Oc1c(C(Nc2nc3ccccc3s2)c2ccc(OC(F)F)cc2)ccc2cccnc12` (stereo not drawn) [TCMDC-124379], the “% Inhibition” value came to 115.4%. `COc1ccc(CNCc2ccc(F)cc2)cc1-c1ccc(OC)c(S(=O)(=O)NCCN2CCCC2)c1` [TCMDC-132295]: the “% Inhibition” value was 107%. The result for `NC1=NC(Cc2ccccc2)(c2ccncc2)C(=O)N1CCCc1ccccc1` (stereo not drawn) [TCMDC-136557] reads 2.084%; that for `Fc1ccc(-c2cc(NCCCn3ccnc3)nc(-c3cccnc3)n2)cc1` [TCMDC-123785], 9.204%. In the case of `O=C(Nc1nc2cc(S(=O)(=O)NCCc3ccc(F)cc3)ccc2n1CCCn1ccnc1)c1ccc(Cl)cc1` [TCMDC-141626], the “% Inhibition” value is reported as 16.98%. The result for `CC(C)n1ncc2c(C(=O)N3CCCC4CCCCC43)cc(C3CC3)nc21` (stereo not drawn) [TCMDC-125305] reads -1.205%; that for `CCNC(C)(C)CN(Cc1ccc(-c2ccc(C(F)(F)F)cc2)cc1)C(=O)Cn1c(CCc2cccc(F)c2F)nc(=O)c2ccccc21` [TCMDC-141047], 102.8%.

Turning to `O=C(NCCCCN1CCC(O)(c2ccc3c(c2)OCO3)CC1)c1ccc(NC(=O)c2ccc(Cl)cc2)cc1` [TCMDC-138356], the “% Inhibition” value is recorded as -1.021%. With `O=C(O)C(F)(F)F.c1cncc(CCNCc2cccc(-c3ccc(-c4nc5ccccc5[nH]4)s3)c2)c1` [TCMDC-132877], the “% Inhibition” value is given as -12.84%. Then `Cc1cc(F)ccc1C1CCN(CCCCNC(=O)c2ccc(NC(=O)c3ccc(Cl)cc3)cc2)CC1` [TCMDC-138363], with 13.4%. Then `CCn1c(-c2cc(C)on2)nc2cnc(Oc3ccc(C(=O)N4CC(=O)N(C)C4C(C)(C)C)cc3)cc21` (stereo not drawn) [TCMDC-134940], with 2.551%; and `O=C(Nc1cccc(CN2CCCN(Cc3ccsc3)CC2)c1)c1ccc(Cl)c(Cl)c1` [TCMDC-134581], with -57.04%; and `C(=N\Nc1nccc2sc(-c3cccnc3)cc12)/c1ccncc1` [TCMDC-135305], with -45.13%. Then `CCCNCc1ccc(-c2ccc(CN(Cc3cccs3)C(=O)C3CCN(C)CC3)cc2)nc1` [TCMDC-141526], with 99.19%; and `CCCC1(NC[C@@H](O)[C@H](Cc2ccccc2)NC(=O)c2cc(NCC)cc(N3CCCCS3(=O)=O)c2)CCCC1` [TCMDC-135261], with 38.92%; and `COc1ccc(CNC2CCN(C)CC2)cc1-c1ccc(S(=O)(=O)NC2CCC2)c(C)c1` [TCMDC-132270], with 86.28%. As for `COc1c(C2CCN(CCCCNC(=O)c3noc(-c4ccc(C#N)cc4)n3)CC2)ccc2c1CCCC2` [TCMDC-138814], the “% Inhibition” value amounted to 4.753%. Then `CCOc1ccc(NC(=O)c2ccc(NCCCN3CC(C)CC(C)C3)c([N+](=O)[O-])c2)cc1` (stereo not drawn) [TCMDC-125692], with 30.09%; and `COc1ccc(Br)cc1/C=C/C(=O)Nc1ccc2c(c1)CCCN(C)C2` [TCMDC-133717], with 27.94%.

For the compound `CC(C)c1ccc(NS(=O)(=O)c2cccc(C(=O)NC3CCN(CC4CCCCC4)CC3)c2)cc1` [TCMDC-136739], the “% Inhibition” value is -17.03%. The result for `CNc1ccc(CNCc2cccc(-c3ccc(-c4nc5ccc(C(F)(F)F)cc5[nH]4)cc3)c2)cc1` [TCMDC-132982] reads -73.95%; that for `CC(C)CNCc1cccc(-c2ccc(CNC3CCN(Cc4ccccc4)CC3)cc2)c1` [TCMDC-140487], 103%; that for `CC(C)CN(c1nc(C(=O)NNC(=O)[C@H](CC2CC2)NC(=O)c2cc3cc(OCCN4CCCCC4)ccc3o2)cs1)C1CC1` [TCMDC-139232], 55.6%.

With `CCOc1ccc(NC(=O)c2ccc(CN3CCCN(Cc4cccc(O)c4)CC3)cc2)cc1` [TCMDC-136436], the “% Inhibition” value was 8.028%. The result for `COc1ccc2[nH]c3ccccc3c(=O)c2c1` [TCMDC-123948] reads 14.64%; that for `CCCC(=O)Nc1ccc(OCCCCN(Cc2ccccc2C(F)(F)F)c2ccc(C(F)(F)F)c(C#N)c2)cc1` [TCMDC-133359], 32.41%; that for `CCOC(=O)c1c[nH]c2c(sc3cc(OC)ccc32)c1=O` [TCMDC-137190], 2.888%. The result for `CCN(CC)C(=NC(=N)NCCCCCCNC(=N)N=C(Nc1ccc(Cl)cc1)N(CC)CC)Nc1ccc(Cl)cc1` [TCMDC-131807] reads 113%; that for `O=C(Nc1ccccc1)N(Cc1cccc(-c2ccc(CNC3CCCC3)cc2)c1)C1CCN(Cc2ccccc2)CC1` [TCMDC-140589], 100.6%. Consider `O=C(NC1CCN(Cc2ccccc2)CC1)c1csc2nc(-c3ccc(Cl)cc3)cn12` [TCMDC-133071], for which the “% Inhibition” value was -8.625%. Regarding `O=C(Nc1ccc(-c2nc3ccccc3[nH]2)cc1)c1cccc(S(=O)(=O)N2CCOCC2)c1` [TCMDC-125263], the “% Inhibition” value came out at -3.664%. Then `CC1(C)N=C(N)N=C(N)N1c1ccc(Br)cc1` [TCMDC-123959], with 18.18%.

In the case of `CCc1c[nH]c2c(N3CCCS3(=O)=O)cc(C(=O)N[C@@H](Cc3ccccc3)[C@H](O)CNC(C)(C)c3cccc(C(F)(F)F)c3)cc12` [TCMDC-135172], the “% Inhibition” value is listed as 20.21%. In the case of `COc1ccc2nccc([C@@H](O)CN3CCC(NCc4ccc5c(c4)NC(=O)CS5)CC3)c2c1` [TCMDC-141058], the “% Inhibition” value was 3.469%. Then `COc1ccc(NC(=O)N2CCc3ccc(OCCN(C(C)C)C(C)C)cc32)cc1C(F)(F)F` [TCMDC-140253], with -24.24%; and `COc1ccc2nccc([C@@H](O)CN3CCC(NCc4cc5ccccc5o4)CC3)c2c1` [TCMDC-140521], with 12.09%. The result for `O=C(Cc1cn(-c2ccccc2)nc1-c1ccc(Cl)cc1)Nc1nccs1` [TCMDC-124872] reads -9.075%.

Turning to `CC(=NNC(N)=O)C1=C(O)C(c2ccccc2)N(C2CCCCC2)C1=O` (stereo not drawn) [TCMDC-131672], the “% Inhibition” value is -9.176%. Take `O=c1cc(NCCCNCc2cc3ccccc3s2)[nH]c2ccccc12` [TCMDC-140234]: the “% Inhibition” value is -96.03%. Then `O=C(Nc1ccc(C(=O)N2CCN(CCN3CCN(c4cccc(C(F)(F)F)c4)CC3)CC2)cc1)c1ccc(C(F)(F)F)cc1` [TCMDC-138148], with -21.85%; and `CCCOc1ccc(-c2nonc2NC(=O)c2cccc(OC)c2)cc1OCCC` [TCMDC-124765], with 56.26%; and `COC(=O)Cn1c(C2CCN(CC3CCN(C(=O)/C=C/c4ccc(Cl)c(Cl)c4)CC3)CC2)nc2ccccc21` [TCMDC-140298], with 2.762%.

Regarding `CN1C(C)(C)CC(NC(=O)c2ccc(-c3nc4ccc(Cl)cc4[nH]3)cc2)CC1(C)C` [TCMDC-139262], the “% Inhibition” value was -8.23%. For `CNCCNCc1ccc(-c2ccc(-c3nc4ccc(F)cc4[nH]3)s2)cc1` [TCMDC-132829], the “% Inhibition” value is reported as 87.07%.

Turning to `Nc1ncc(-c2ccsc2)c2ccc(-c3cc(NCc4ccccc4)ncn3)cc12` [TCMDC-135660], the “% Inhibition” value is given as 18.52%.
